High-throughput results from PubChem.
ClpP mod: qHTS Assay for Activators of ClpP; ATP-dependent Clp protease proteolytic subunit (Bacillus subtilis (strain 168)), P80244; 1.9% of 340,000 active; Potency, µM (titrated, usually from 57.5 µM), inactives show at the highest dose activity change, negative = active; purified B. subtilis ClpP, FRET peptide cleavage, 20 min; active = well fitted falling curve with a large enough effect; inconclusive = small, poorly fitted or top-dose-only effect; inactive = no such curve, though single readings can be large or run the other way; note: the source files actives as falling curves though it sought activators and does not explain the sign; nearly all actives have a fitted effect of over 65% in size
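Purified B. subtilis ClpP, 10 microg/mL final in Tris/HCl pH8 with KCl, BSA, glycerol and Tween-20, cleaved an Abz/nitrotyrosine-quenched decapeptide. Fluorescence (ex 320, em 430) was read at 0 and 20 min at room temperature. Delta was normalized to 5.8 microM ADEP and DMSO/no-enzyme controls.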
TDP1 cell noCPT: qHTS for Inhibitors of human tyrosyl-DNA phosphodiesterase 1 (TDP1): qHTS in cells in absence of CPT. DT40 Tdp1-/- hTDP1 cells, no CPT, ATP luminescence, 48 h. Potency, µM (doses to about 46.2 µM), without a hit: top-dose activity change, negative = growth inhibition, most hits filed as inhibitors. 15% of 420,000 active. AID 686978, 2013; note: % is set by controls: 0 for no effect and ±100 for the full control effect; nearly all actives have a fitted effect of over 55% in size
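Seeded 400 DT40-hTDP1 cells/well (vehicle DMSO, no 20 nM CPT); pinned compounds; ≥48 hr at 37 °C; CellTiter-Glo luminescence as viability measure.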
TDP1 cell CPT: DT40-hTDP1 cell growth loss with CPT; chicken DT40 Tdp1-/-;hTDP1 cells + 20 nM CPT, ATP luminescence, 48 h; Potency, µM (doses to about 46.2 µM), without a hit: top-dose activity change, negative = growth inhibition, most hits filed as inhibitors; 12% of 420,000 active; note: % is set by controls: 0 for no effect and ±100 for the full control effect; nearly all actives have a fitted effect of over 55% in size
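Chicken DT40 Tdp1-/- cells complemented with human TDP1, 400 cells/well, exposed to compounds plus 20 nM camptothecin for at least 48 h at 37 C; viability read as ATP content by CellTiter-Glo luminescence.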
TDP1 block: inhibitors of human tyrosyl-DNA phosphodiesterase TDP1; Q9NUW8; recombinant TDP1, AlphaScreen DNA substrate cleavage; Potency, µM (highest dose often 130 µM), for the others: top-dose activity change, negative = inhibition, usual class: inhibitors; 0.28% of 350,000 active; AID 485290; note: % is set by controls: 0 for no effect and ±100 for the full control effect; nearly all actives have a fitted effect of over 40% in size
Target sequence (Q9NUW8 whole entry, looked up): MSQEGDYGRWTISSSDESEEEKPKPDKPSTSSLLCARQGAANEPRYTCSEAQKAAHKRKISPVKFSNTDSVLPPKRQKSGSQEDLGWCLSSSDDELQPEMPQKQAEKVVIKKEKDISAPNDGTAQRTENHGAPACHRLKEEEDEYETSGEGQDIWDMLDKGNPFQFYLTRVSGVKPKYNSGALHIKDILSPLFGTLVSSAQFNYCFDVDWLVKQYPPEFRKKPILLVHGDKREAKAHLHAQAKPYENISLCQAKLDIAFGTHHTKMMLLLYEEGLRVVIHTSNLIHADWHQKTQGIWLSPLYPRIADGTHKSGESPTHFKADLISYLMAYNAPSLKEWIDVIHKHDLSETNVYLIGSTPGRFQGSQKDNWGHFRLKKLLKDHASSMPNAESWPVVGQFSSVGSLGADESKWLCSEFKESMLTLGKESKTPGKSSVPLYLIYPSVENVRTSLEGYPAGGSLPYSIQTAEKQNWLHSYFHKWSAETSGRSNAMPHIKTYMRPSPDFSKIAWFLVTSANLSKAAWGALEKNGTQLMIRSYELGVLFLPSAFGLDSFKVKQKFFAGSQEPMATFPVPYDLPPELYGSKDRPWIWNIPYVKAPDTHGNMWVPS
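E. coli-derived human Tdp1, 1 nM final. Cpd preinc 15 min RT; substrate 15 nM final, 5 min RT; AS bead mix 10 ug/ml final, 10 min RT. Signal loss = tyrosine-FITC cleavage. No-enzyme wells = max signal.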
* hit, by the source's call; u = inconclusive; x = not tested or not shown; [ ] = remark or other dose. A selection: hits, their analogues and other compounds. The true share with any hit is near 17%. Unless noted, calls come from the whole dose curve; as a rule, active = well fitted curve in the direction sought with a large enough effect; inconclusive = small, poorly fitted or top-dose-only effect, or another doubt; inactive = no such curve, though single readings can be large; an effect the other way counts as inactive or inconclusive. Potency is the fitted concentration of half-maximal effect.

SMILES | ClpP mod | TDP1 cell noCPT | TDP1 cell CPT | TDP1 block
CCc1cc2c(COC(=O)c3c(C)noc3C)cc(=O)oc2cc1O | 4.5% | 10.3µM* | u | -8.0%
Cc1ccc(S(=O)(=O)Oc2ccc(C3C4=C(CCCC4=O)OC4=C3C(=O)CCC4)cc2)cc1 | 1.0% | 16.4µM* | 23.1µM* | 3.8%
CN(C)S(=O)(=O)c1cccc(-c2cn3ccccc3n2)c1 | u | -28.6% | -0.6% | 6.8%
COc1ccc(C2Nc3ccccc3C(=O)N2Cc2ccccc2)cc1OC (stereo not given) | 3.7% | u | -24.2% | x
CC1CCC2(CC1)C(Nc1cccc(Cl)c1)=NC(=S)N2CC#N (stereo not given) | 0.8% | 16.4µM* | u | 5.2%
CC[C@H](C)[C@H](NC(=O)[C@H](C)NC(=O)[C@H](CC(=O)O)NC(=O)[C@H](CO)NC(=O)[C@@H](N)Cc1cnc[nH]1)C(=O)N[C@@H](Cc1ccccc1)C(=O)N[C@H](C(=O)N[C@@H](CCC(N)=O)C(=O)N[C@@H](CCC(N)=O)C(=O)N[C@@H](Cc1ccc(O)cc1)C(=O)N[C@@H](CO)C(=O)N[C@@H](CCCCN)C(=O)N[C@@H](CC(C)C)C(=O)N[C@@H](CC(C)C)C(=O)N[C@@H](C)C(=O)N[C@@H](CCCCN)C(=O)N[C@@H](CC(C)C)C(=O)N[C@@H](C)C(=O)N[C@@H](CC(C)C)C(=O)N[C@@H](CCC(N)=O)C(=O)N[C@@H](CCCCN)C(=O)N[C@@H](Cc1ccc(O)cc1)C(=O)N[C@@H](CC(C)C)C(=O)N[C@@H](C)C(=O)N[C@@H](CO)C(=O)N[C@H](C(=O)N[C@@H](CC(C)C)C(=O)NCC(=O)N[C@@H](CO)C(=O)N[C@@H](CCCNC(=N)N)C(=O)N[C@H](C(=O)N[C@@H](CO)C(=O)N1CCC[C@H]1C(=O)N1CCC[C@H]1C(=O)N1CCC[C@H]1C(N)=O)[C@@H](C)O)[C@@H](C)CC)[C@@H](C)O | x | x | x | 7.5%
COc1ccc2[nH]cc(CCNc3ncncc3-c3ccccc3C(F)(F)F)c2c1 | x | u | 16.4µM* | x
Cc1ccc(N=C2NC(=O)/C(=C/c3cccnc3)S2)c(C)c1 | -1.6% | -21.3% | -14.5% | 6.0%
O=C(Nc1nc2ccc(S(=O)(=O)N3CCCC3)cc2s1)c1cccc(F)c1 | -12.2% | 11.6µM* | u | 10.8%
CC(C)COC(=O)N(C)C[C@@H]1OCc2cnnn2CCCC(=O)N([C@@H](C)CO)C[C@H]1C | -1.3% | 3.0% | 2.9% | x
Cc1ccc(NC(=O)CSc2nnc3c(n2)[nH]c2ccccc23)cc1 | x | 8.4% | 3.4% | 1.5%[0.0935 µM]
O=C(Nc1ccccc1N1CCCC1)C1CCN(C(=O)c2ccc(Cl)cc2)CC1 | -3.6% | u | u | 0.8%
CCOc1ccc(NC(=O)Cn2c(=O)cc(C)c3c(C)nn(-c4ccc(CC)cc4)c32)cc1 | -2.4% | u | u | 3.2%
CCCCC#CC1C=CC(Oc2ccc(C(=O)OC)cc2)C(COC(=O)OCC)O1 (stereo not given) | x | x | x | 5.8%[21 µM]
CCC1C(=O)NCCN1C(=O)c1ccc(OC)c(OC2CCN(C(C)=O)CC2)c1 (stereo not given) | 1.0% | 1.2% | 8.4% | -3.0%
CCOC(=O)CCN1C(=O)[C@@H]2[C@H]3C(=CC[C@H]2C1=O)C(=O)[C@H]1O[C@H]1[C@H]3O | x | x | x | -3.7%[21 µM]
COc1ccc(C)cc1NC(=O)c1c(C)oc2ncn(CC(C)C)c(=O)c12 | -0.5% | 23.1µM* | u | -6.3%
O=C(c1cccc(NS(=O)(=O)c2ccc(F)c(F)c2)c1)N1CCN(Cc2ccccc2)CC1 | 0.3% | u | u | 2.3%
CC(CCC(=O)O)C1CCC2C3CC(O)C4CC(O)CC[C@]4(C)C3CCC12C (stereo not given in full) | 0.2% | -1.1% | -5.2% | x
O=C(CN1CCOCCOCCOCC1)Nc1ccccc1 | -7.8% | 1.7% | -8.8% | 3.4%
O=C(C(=O)N1CCN(c2ccccc2F)CC1)c1cn(CC(=O)N2CCCC2)c2ccccc12 | -5.7% | -22.8% | 0.5% | x
CCOC(=O)C1CCN(c2ncnc3c2oc2ccccc23)CC1 | -1.8% | 16.4µM* | u | 2.0%
CC(=O)c1ccc(-c2ccc(C(=O)N(C)Cc3nc4ccccc4c(=O)[nH]3)o2)cc1 | 3.9% | 23.1µM* | u | 5.2%
CCOC(=S)SCC(=O)Nc1nc(-c2ccccc2)cs1 | 2.4% | 2.59µM* | 2.91µM* | 3.2%
O=C(NCc1ccc(F)cc1)c1ccccc1OCc1ccccc1 | -2.0% | u | -7.0% | 0.0%
SMILES | ClpP mod | TDP1 cell noCPT | TDP1 cell CPT | TDP1 block
CCOC(=O)COc1ccc2ccccc2c1/C=C/[N+](=O)[O-] | -0.8% | 3.66µM* | 5.17µM* | -4.6%
CCOC(=O)N1CCN(Cc2ccccn2)CC1 | 2.0% | 0.7% | 0.8% | 1.0%
CC1=Nc2ccccc2N=C(NC(=O)c2ccccc2)C1c1ccc(Cl)cc1 (stereo not given) | x | 20.6µM* | u | 2.7%
Cc1nn(-c2ccccc2)c(C)c1/C=N/Nc1nc2ccccc2[nH]1 | x | 23.1µM* | 18.4µM* | 6.9%
Cc1cccc(NC(=O)CSc2nc3ccccc3c3nc(CCc4c(C)n[nH]c4C)nn23)c1 | 0.1% | 13µM* | 16.4µM* | 4.4%
CC[C@@H]1[C@H]2CCCC(=O)N3CC[C@@H](C[C@@H]1Nc1ccccc1)[C@@H]23 | 0.0% | 17.8µM* | u | x
Cc1nc2nc(SCC(=O)NCCc3ccccc3)nn2c(C)c1Cc1c(F)cccc1Cl | -3.5% | -24.9% | u | 2.9%
CCCCOc1ccc(C(=O)N2CCN(CCc3ccncc3)CC2)cc1 | 0.7% | u | u | 0.5%
O=C(Nc1ccc(Br)cc1)c1ccc(F)c(S(=O)(=O)NCc2cccs2)c1 | -0.7% | 20.6µM* | 14.6µM* | 4.2%
CCCC(=O)Nc1nnc(SCc2cc(=O)n3ccccc3n2)s1 | -10.5% | u | u | 5.4%
COc1ccc(C(=O)N2CCCCC2c2cc(C(=O)NCc3ccc(Cl)c(Cl)c3)no2)cc1 (stereo not given) | -3.0% | u | u | x
Nc1cccc(S(=O)(=O)N2CCN(S(=O)(=O)c3c(F)cccc3F)CC2)c1 | x | x | x | 1.2%
OCCNc1ncnc2c1ncn2[C@H]1CN(Cc2ccc(-c3ccccc3)cc2)C[C@@H](CO)O1 | -0.2% | u | u | x
CCn1cc2nc(SCc3ccc(C)cc3)n(CCc3ccccc3)c(=O)c2n1 | -2.2% | u | u | 0.0%
Cc1noc(/C=C/c2ccco2)c1S(=O)(=O)N1CCC(C(=O)Nc2ccc(F)cc2F)CC1 | -7.1% | u | u | 0.0%
CCOC(=O)CSC1=NC(=O)/C(=C\c2ccc(OC(C)=O)cc2)S1 | 0.9% | 2.91µM* | 2.59µM* | 9.9%
CC(Sc1nc(-c2ccccc2)c(-c2ccccc2)[nH]1)C(=O)NCC1CCCO1 (stereo not given) | 28.2µM* | 23.1µM* | u | x
CCC(/C=C1\Sc2ccc(OC)cc2N1CC)=C\c1sc2ccc(OC)cc2[n+]1CCCS(=O)(=O)[O-] | -1.7% | 1.84µM* | 3.26µM* | -3.4%
O=c1[nH]c2c(cnn2-c2ccc(Cl)cc2)c(=O)n1-c1cccc(Cl)c1 | x | 29.1µM* | u | 5.1%
CCOC(=O)C1=C(CSc2nc(C)cc(C)c2C#N)OC(N)=C(C#N)C1c1ccccc1 (stereo not given) | 19.2% | 23.1µM* | u | 5.7%
CCOC(=O)Cn1c(=O)n(CC2CCCO2)c2nc(-c3cc(OC)ccc3OC)nc(C(N)=O)c21 (stereo not given) | -1.2% | x | x | 4.1%
Cc1c(C(=O)N(Cc2ccc(F)cc2)C2CCS(=O)(=O)C2)oc2ccccc12 (stereo not given) | 0.1% | -28.1% | u | -0.3%
COc1ccc(NC(=O)c2cc3nc(-c4ccccc4)cc(-c4ccccc4)n3n2)c(OC)c1 | 0.5% | 10µM* | 11.2µM* | -4.7%
Cc1ccc(NC(=O)C2(C)CCN2Cc2cccc3c2OCO3)cc1O (stereo not given) | -3.0% | u | 16.4µM* | x
O=C(c1ccccc1)N1CCN(c2nc(-c3cccs3)nc3ccccc23)CC1 | x | x | x | 2.5%
SMILES | ClpP mod | TDP1 cell noCPT | TDP1 cell CPT | TDP1 block
CCC(c1nnnn1-c1c(C)cccc1C)N1CCCN(Cc2ccc(F)cc2)CC1 (stereo not given) | 0.6% | 16.4µM* | u | x
COc1ccc2c(c1)OC(C)CN(CCC(=O)NCC1OCCc3ccccc31)C2 (stereo not given) | x | -9.0% | 12.3%[9.04 µM] | x
O=C(Nc1ccccc1F)Nc1ccc([N+](=O)[O-])cc1Cl | -2.7% | u | u | x
CCc1ccc(OCCn2c(C3CC(=O)N(Cc4ccc(F)cc4)C3)nc3ccccc32)cc1 (stereo not given) | 2.8% | 11.6µM* | 20.6µM* | 2.9%
COc1ccc(Cl)cc1C(=O)NCC(c1ccc(N(C)C)cc1)N1CCOCC1 (stereo not given) | -0.3% | 16.4µM* | u | -8.8%
O=C(Nc1ccccc1N1CCCCC1)c1ccc(Cl)cc1 | 0.1% | -26.2% | -14.0% | x
